Compound activity deposited in PubChem BioAssay by National Center for Advancing Translational Sciences (NCATS).
IL2 activator: activates IL-2 in a cell-based reporter assay; IL-2 activation reporter assay, cell-based qHTS; stimulated with anti-CD3/CD4/CD28 beads; in transgenic mouse T cells; activation, % (series mostly up to about 46 µM); 360,000 tested, 0.065% active; in the data active means activation above about 50%; inconclusive means mostly about 30% to 49%; further: 0% is about no effect
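Using fluorescent plate cytometry, EGFP and DsRed are detected in transgenic mouse T cells stimulated 18 h at 37 degrees C with antibody-coated beads after 60 min compound pretreatment.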
PKM2 act: increases activity of human pyruvate kinase M2. 260,000 tested, 0.34% active. AID 1631. Potency, µM (titrated, usually from 57.5 µM), inactives show at the top dose activation, usual class: activators. purified PKM2, Kinase-Glo ATP luminescence, activation; response scale: 0% is enzyme alone, no compound; further: potency means the concentration at half of the fitted maximal effect; on the % scale 0 is the no-effect control and ±100 the full control effect; nearly all actives have a fitted effect of over 55% in size
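Purified hPK-M2 (>95% pure) converted ADP (0.1 mM final) to ATP with 0.5 mM PEP in 50 mM imidazole pH7.2, KCl, MgCl2, Tween 20, BSA; 1 h at room temperature. ATP detected by Kinase-Glo luminescence.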
B2AR arrestin: agonists driving beta-arrestin recruitment to human beta2-adrenergic receptor; P07550; beta-arrestin recruitment to beta2AR, cell-based reporter; Potency, µM (top dose mostly 46.1 µM), for the others: at the top dose activation, hits mostly activators; 330,000 tested, 0.02% active; AID 492947;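 further: potency means the concentration at half of the fitted maximal effect; 0% = DMSO controls and full agonism = EC100 isoproterenol or metaproterenol; nearly all actives have a fitted effect of over 65% in size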
Target sequence (P07550 whole entry, looked up): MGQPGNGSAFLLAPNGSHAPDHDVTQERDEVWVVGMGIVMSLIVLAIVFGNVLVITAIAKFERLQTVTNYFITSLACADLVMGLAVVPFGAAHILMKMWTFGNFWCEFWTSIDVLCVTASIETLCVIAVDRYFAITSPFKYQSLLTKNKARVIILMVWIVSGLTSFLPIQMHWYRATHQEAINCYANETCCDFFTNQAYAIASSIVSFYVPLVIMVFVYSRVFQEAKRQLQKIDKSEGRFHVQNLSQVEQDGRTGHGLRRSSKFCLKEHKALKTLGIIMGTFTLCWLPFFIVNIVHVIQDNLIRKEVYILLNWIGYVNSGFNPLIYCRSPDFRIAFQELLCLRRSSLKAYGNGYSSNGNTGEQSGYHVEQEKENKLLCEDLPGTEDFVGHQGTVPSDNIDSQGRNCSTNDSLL
PINK1 expr mod: modulators of PINK1 expression; PINK1 immunofluorescence, high-content cytometry, 24 h; Potency, µM (titrated, usually from 76.6 µM), for inactives: at the top dose activation (PINK1 increase), hits mostly activators; 410,000 tested, 0.2% active; active means well fitted activation curve with a large enough effect; inconclusive means small, poorly fitted or top-dose-only effect; cell line not stated here; further: potency means the concentration at half of the fitted maximal effect; % of control where 0% means no effect; nearly all actives have a fitted effect of over 65% in size
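Fluorescence from anti-PINK1 antibody, together with nuclear and cell stains, was scanned on a laser-scanning cytometer. Before staining, stable-line cells were incubated 24 hours with compounds at 5 concentrations; primary antibody 12 h at 10 degrees C.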
Epigenetic reg: derepresses silenced GFP reporter in murine cells | murine LDR cells, GFP reporter derepression, 30 h | Potency, µM (series often up to 53.9 µM), for the others: at the highest dose GFP activation, usual class: activators | 280,000 tested, 0.2% active | AID 1865; further: potency means the concentration at half of the fitted maximal effect; % of control where 0% means no effect; nearly all actives have a fitted effect of over 60% in size
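GFP-positive cell count by laser-scanning cytometry (objects 20–120 um) after 30 h, 37 C compound exposure of murine LDR cells; reporter is CMV-GFP integrated at a silenced locus, inducible by HDAC or DNMT inhibitors.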
Numbers without * were called inactive; ? = inconclusive; nt = no result given; [ ] = another dose, or the depositor's remark. This is a sample that favours compounds with a hit; in the whole collection about 0.58% have one here. Unless noted, the call rests on the fitted dose curve; in most records, active means well fitted curve in the direction sought with a large enough effect; inconclusive means small, poorly fitted or top-dose-only effect, or another doubt; inactive means no such curve, though single readings can be large; an effect the other way counts as inactive or inconclusive.

SMILES	IL2 activator	PKM2 act	B2AR arrestin	PINK1 expr mod	Epigenetic reg
CCC(C(=O)NCCc1cc(OC)ccc1OC)n1nc(C)c2sc3ccccc3c2c1=O (centres undefined)	nt	nt	nt	3.2%	12.6µM*
CC(=O)Oc1ccc(N2C(=O)C3C4C=CC(CO)(O4)C3C2=O)cc1 (centres undefined)	-0.6	?	0.1%	6.7%	1.5%
CCOC(=O)C1=C(C)Nc2nnnn2C1c1cccc(OC)c1OC (centres undefined)	-0.5	15.8µM*	-0.3%	-1.6%	-1.0%
CCC(=O)N/C(N)=N/c1nc(C)c2cc(OC)ccc2n1	0.1	2.0%	-0.1%	3.55µM*	-1.1%
COc1ccc(CN2CCCC(n3cc(C(=O)N4CCCCC4)nn3)C2)cc1OC (centres undefined)	nt	nt	nt	-1.1%	nt
CN(C)c1nc2cc3c(cc2cc1CN(CC1CCCO1)C(=O)/C=C/c1cccs1)OCO3 (centres undefined)	nt	nt	nt	-0.1%	nt
CC(=O)N1c2ccc(S(=O)(=O)NCC3CCC(C(=O)Nc4ccc(F)cc4)CC3)cc2CC1C (centres undefined)	nt	nt	nt	-0.7%	-1.1%
CCCc1nc2sc3ccccc3c(=O)c2c(=O)n1Cc1ccco1	0.6	14.1µM*	-3.5%	-3.1%	-2.2%
Cc1cc(C(=O)Nc2cccc(-c3nc(CNC(=O)c4sc(C)nc4C)c(C)o3)c2)c(C)o1	nt	nt	nt	0.2%	nt
CCOC(=O)c1sc(NC(=O)c2cc(-c3ccc(C)cc3)nc3ccccc23)c(C#N)c1C	-0.4	-6.7%	0.4%	?	-1.1%
CCc1ccccc1N=C1S/C(=C/c2ccccc2OCC(=O)N2CCOCC2)C(=O)N1C	0.1	1.8%	-0.2%	0.6%	0.0%
Cc1c(C(=O)N2CCN(C)CC2)sc2ncnc(NCC3(c4ccccc4)CCOCC3)c12	nt	nt	nt	0.2%	nt
COc1ccc(NC(=O)CSc2n[nH]c(-c3ccncc3)n2)c([N+](=O)[O-])c1	0.7	1.0%	-0.2%	0.0%	nt
CCNc1ncc2nc(CCc3ccccc3)c(=O)n(Cc3ccc(F)cc3)c2n1	nt	nt	nt	44.7µM*	nt
COc1cccc(Nc2ncc3nc(CCc4ccccc4)c(=O)n(Cc4cccs4)c3n2)c1	nt	nt	nt	28.2µM*	nt
COc1ccc(-n2c(-c3ccc(Cl)cc3)c[n+]3c2CCc2ccccc2-3)cc1	-0.7	-9.2%	-0.3%	31.6µM*	1.1%
COc1ccc(-c2cc(C(F)(F)F)c(C#N)c(SCC(=O)Nc3ccccc3C#N)n2)cc1	?	-1.4%	-0.4%	?	7.94µM*
CCc1cccc2cc3c(N)c(C(=O)Nc4ccc(S(=O)(=O)N5CCCC5)cc4)sc3nc12	8.7	-2.4%	-1.0%	11.0%	11.2µM*
COc1cccc(C2c3c(oc4ccc(Cl)cc4c3=O)C(=O)N2c2cc(C)on2)c1OC (centres undefined)	1.7	-0.4%	-0.3%	12.6µM*	2.2%
Cc1nn(C)c(Cl)c1CN1CCOc2ccc(CN3CCC(Oc4cccnc4)CC3)cc2C1	nt	nt	nt	0.3%	nt
CCCCCCCn1c2c(c(=N)c3c1CCC3)CCCC2	0.4	2.6%	0.2%	11.2µM*	0.0%
Cn1ccs/c1=N\S(=O)(=O)c1ccc(Br)cc1	1.6	15.8µM*	-0.4%	0.3%	0.0%
CCCC(=O)NC(c1ccc(OC)cc1)c1ccc2cccnc2c1O (centres undefined)	-6.3	3.9%	?	0.1%	3.55µM*
O=S(=O)(NCC1CCN(S(=O)(=O)c2ccccc2)CC1)c1ccccc1	-1.2	2.82µM*	0.2%	-5.2%	-1.1%
COc1ccccc1C1CN(Cc2ccc(Sc3nncn3C)o2)Cc2ccccc2O1 (centres undefined)	nt	nt	nt	0.5%	nt
SMILES	IL2 activator	PKM2 act	B2AR arrestin	PINK1 expr mod	Epigenetic reg
Clc1ccc(C2=C3CCCCn4c(-c5ccccc5)c[n+](c43)C2)cc1	1.6	-1.0%	0.0%	15.8µM*	1.2%
COc1c(OC(C)=O)ccc(/C=C/c2ccc3cccc(OC)c3n2)c1[N+](=O)[O-]	0.3	-0.1%	-0.6%	1.7%	1.0%
Cc1ccc(/C=c2/sc3nnc(-c4ccccc4Cl)n3c2=O)o1	0.1	8.91µM*	3.1%	2.7%	0.0%
CCc1cc(C(=O)NCCN2Cc3ccccc3OC(c3ccsc3)C2)n(C)n1 (centres undefined)	nt	nt	nt	1.1%	nt
CCn1ncc(C2=NOC(C(=O)NCc3ccccc3)C2)c1C (centres undefined)	0.2	-15.4%	0.3%	12.6µM*	0.9%
Cc1c(C(=O)NCC2CC2)sc2ncnc(NCCN3CCCCC3)c12	nt	nt	nt	1.3%	nt
COCCn1c(-c2ccc(-c3ccccc3Cl)o2)nc2c1c(=O)[nH]c(=O)n2CC(C)C	2.4	28.2µM*	-0.2%	4.4%	1.0%
C[C@@H]1CN(Cc2ccc3c(c2)CN(Cc2nc(-c4ccccc4)cs2)CCO3)C[C@H](C)O1	nt	nt	nt	0.1%	nt
CCOC(=O)c1ccc(NC(=O)CSc2nc(-c3cccs3)cc(C(F)(F)F)c2C#N)cc1	nt	nt	nt	0.1%	10µM*
CCOC(=O)c1c(-c2ccc(C)o2)csc1NC(=O)CN1CCOCC1	-1.8	?	-0.5%	-0.5%	-1.6%
COc1ccc(Nc2ncc3nc(-c4cccs4)c(=O)n(Cc4cccc(OC)c4)c3n2)cc1	nt	nt	nt	2.51µM*	nt
Cc1occc1-c1nnc(SCC(=O)c2ccc(Cl)cc2)n1C	0.0	8.6%	-0.1%	-0.9%	9.5%
Cc1ccn(CCC(=O)NCC2Cc3cc(Cl)cc(-c4ccc5[nH]ccc5c4)c3O2)n1 (centres undefined)	nt	nt	nt	2.6%	nt
Cc1cc(C)nc(NN2C(=O)/C(=C/c3ccccc3)SC2=S)n1	-2.7	1.5%	-1.0%	10µM*	-2.8%
COc1ccc(CN2CCC(n3cc(C(=O)N4CCCC4)nn3)CC2)c(OC)c1C	nt	nt	nt	-0.4%	nt
Cc1cccnc1-c1cccc2c1OC(CNC(=O)/C=C/c1cccs1)C2 (centres undefined)	nt	nt	nt	2.5%	nt
COCc1ccc(CN2CCOc3c(cc(-c4cc(C)c5cccc(OC)c5n4)cc3OC)C2)o1	nt	nt	nt	-0.4%	nt
COc1ccc(NC(=O)c2cccc(NC(=O)C(C)C)c2)c([N+](=O)[O-])c1	-2.5	-8.9%	-1.1%	14.7%	-1.0%
Cc1ncc2c(c1CNC(=O)c1cncs1)CCN(C(=O)c1ccc(-c3ccccc3)cc1)C2	nt	nt	nt	1.3%	nt
